Most compounds without a hit are left out; they make up all but 4.6% or so of the library.
D1 potentiator: human D1 dopamine receptor positive modulation | HEK293 TREx D1 cells, calcium flux, dopamine EC20 potentiation | potentiation, % at 10 µM | hit rate 0.036% among 360,000; in the data active = potentiation above about 30%
Target sequence (P21728 whole entry, looked up): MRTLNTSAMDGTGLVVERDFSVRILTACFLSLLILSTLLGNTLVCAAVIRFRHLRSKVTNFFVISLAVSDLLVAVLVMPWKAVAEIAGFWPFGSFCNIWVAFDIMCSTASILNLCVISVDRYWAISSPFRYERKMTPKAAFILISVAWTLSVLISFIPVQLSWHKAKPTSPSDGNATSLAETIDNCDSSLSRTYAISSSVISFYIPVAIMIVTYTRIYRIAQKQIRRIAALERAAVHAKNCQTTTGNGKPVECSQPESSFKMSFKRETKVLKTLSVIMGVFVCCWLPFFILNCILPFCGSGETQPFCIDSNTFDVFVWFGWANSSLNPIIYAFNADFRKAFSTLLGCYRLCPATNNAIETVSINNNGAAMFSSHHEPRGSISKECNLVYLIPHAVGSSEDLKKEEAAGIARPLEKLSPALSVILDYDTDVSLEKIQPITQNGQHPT
D1 agonist: agonists of human D1 dopamine receptor. P21728. HEK293 T-REx D1 cells, calcium flux, agonist mode. activation, % at 2 µM. hit rate 1% among 360,000. AID 504660
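Inducible HEK293 T-REx D1 cells, force-coupled to calcium signalling, were plated at 4000 cells/well with tetracycline and held overnight at 30 C. After no-wash calcium dye loading, compound-evoked calcium rise over 180 s flagged agonists.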
TRHR ag: agonists of human TRH receptor. P34981. TRHR cells, calcium flux fluo-8, FDSS agonist mode. activation, % at 2 µM. hit rate 0.18% among 360,000
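Agonist-mode FDSS calcium read (Ex 480/Em 530, 1 s cycles) in 1536-well TRHR cells with fluo-8 dye, after 10-cycle baseline and 23 nL compound addition; TRH at EC20 (10 nM final) added afterwards for the enhancer phase.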
D1 antag: antagonists of human D1 dopamine receptor; HEK293 TREx D1 cells, calcium flux, dopamine EC80; stronger effect = lower value; activity change, negative = inhibition, % at 10 µM; hit rate 3.2% among 360,000; AID 504652; in the data active = activity change below about -30%
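Tetracycline-induced HEK293 T-REx cells with force-coupled D1 receptor were loaded with a no-wash calcium dye. Compound was added after a 10 s baseline and read kinetically for 180 s; EC80 dopamine was then added and calcium flux followed another 180 s.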
TRHR enhancer: allosteric enhancers of human TRH receptor | enhancement, % at 2 µM | TRHR cells, fluo-8 calcium fluorescence, EC20 TRH enhancement | P34981 | hit rate 0.66% among 360,000; in the data active = enhancement above about 30%
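TRHR-expressing cells loaded with fluo-8 calcium dye were read kinetically (ex 480/em 530) during compound addition, then stimulated with an EC20 of TRH (10 nM final). Enhancement of the Gq-mediated intracellular calcium response was scored.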
Each line names hits and unclear results; the compound was inactive in the other large screens; ! = not confirmed by another sample. Rule as the data show it, unless noted: active = activation above about 30%; inactive = the rest.

COc1cccc(N2CCc3c(C)nc4ccc(Cl)cc4c32)c1	none
Cn1c(=O)n(CC(=O)O)c(=O)c2c1nc1n2CCS1	TRHR enhancer 40!
CC1CCCN(S(=O)(=O)c2cc(C(=O)NCc3ccccc3Cl)n(C)c2)C1 (stereo not given)	none
O=c1c2sc3ccccc3c2n(Cc2ccccc2)c(=O)n1CCc1ccccc1	D1 antag -52.2
Cc1cc(=O)[nH]c(Cc2ccc(OC(C)C)cc2)n1	D1 antag -76
COc1ccccc1C(=O)N(Cc1nc(-c2cccc(C)c2)no1)C(C)C	none
Cc1ccc(CN(C(=O)COc2cc(C)c(Cl)c(C)c2)c2ccccn2)o1	none
CCn1cc(C2N3CC4(C)CN2CC(C)(C3)C4=O)c2ccccc21 (stereo not given)	D1 antag -76 (no result: D1 potentiator)
Cc1ccccc1Nc1nnc(SCC(=O)NCc2cccs2)s1	D1 antag -41
CSc1ccc(C2c3c(oc4cc(C)cc(C)c4c3=O)C(=O)N2CCO)cc1 (stereo not given)	D1 antag -46
Cc1cc(=O)[nH]c2nnc(SCc3ccc(F)cc3)n12	none (no result: D1 antag)
CCOc1ccc(NC(=O)CC2Nc3cccc4cccc(c34)NC2=O)cc1 (stereo not given)	none
CCC(=O)N1CCN(c2ccc(NC(=O)COc3ccccc3[N+](=O)[O-])cc2)CC1	D1 agonist 31.3
C/C(=N\NC(=O)c1c[nH]c2ccccc12)c1ccc(C)o1	D1 antag -66
Cc1cc(C)c2[nH]c(=O)c(CN(Cc3cccs3)C(=S)NCC3CCCO3)cc2c1 (stereo not given)	D1 antag -31.3
COc1ccc(N2CCN(C(CNC(=O)c3c(F)cccc3F)c3ccc4c(c3)OCO4)CC2)cc1 (stereo not given)	none
COc1ccc(CCNC(=O)c2cc(-c3ccc(C)cc3)nc3n[nH]c(-c4ccccc4)c23)cc1OC	TRHR enhancer 48
O=C(Cc1nnc(CNC(=O)c2ccccc2)s1)Nc1ccc(C(F)(F)F)cc1Cl	none
CC1CCN(c2ccc(-c3cccc(NS(=O)(=O)c4ccc(Cl)s4)c3)nn2)CC1	none
Cc1onc(-c2c(Cl)cccc2Cl)c1C(=O)N1CCOCC1	none
CN(Cc1ccccc1)C(=O)c1cc(-c2cccc(Cl)c2)on1	none
CC(OC(=O)C(C)Oc1ccccc1)C(=O)Nc1ccc(S(=O)(=O)N2CCCCC2)cc1 (stereo not given)	none (no result: D1 potentiator)
c1ccc(Nc2nc3ccccc3n3nnnc23)cc1	D1 antag -68.8
COc1ccc(-c2cc(-c3ccc(Cl)cc3)n[nH]2)c(O)c1	D1 antag -34
Cc1nn(C)c(C(=O)NC(=S)Nc2ccccc2O)c1Cl	D1 antag -41
CN1CCN(c2ccc(NC(=O)c3ccco3)cc2Cl)CC1	D1 antag -38
CC(C)NC(=S)Nc1ccc(Oc2ccccc2)cc1	D1 agonist 30.1
COc1ccc(/C=N/NC(=O)C(C)n2nnc3ccccc32)cc1OC (stereo not given)	D1 antag -74
Oc1ccccc1Nc1nc2ccccc2n2nnnc12	D1 agonist 41.6
COc1ccc(-c2c(C)nn3c(-c4ccccc4)cc(-c4ccccc4)nc23)cc1	none
O=C(c1ccco1)N1CCCC(N2CCN(c3ccccc3F)CC2)C1 (stereo not given)	none
CCCOC(=O)CCCCCCCCC(O)CN1CCCCC1 (stereo not given)	D1 agonist 54.4, D1 antag -56.0
COc1ccc(CCNc2ccc(N3C(=O)CC(C)C3=O)cc2[N+](=O)[O-])cc1OC (stereo not given)	D1 antag -34
COc1ccc(S(=O)(=O)N2CCC(C(=O)NCCC3=CCCCC3)CC2)cc1OC	D1 antag -43.0
CCCCc1n[nH]c2c1/C(=N/OCC)CC(C)(C)C2	D1 potentiator 34.6, D1 agonist 61.9
COC(=O)C(=O)Nc1cccc2cccnc12	none
COc1ccc(-c2n(CC(=O)OC3CC(C)CCC3C(C)C)c3ccccc3[n+]2C)cc1 (stereo not given)	none
COCCCNC(=O)CCc1c(C)c2cc3c(C)coc3cc2oc1=O	D1 antag -56
Cc1ccc(N2CC(NC(=O)c3cccs3)CC2=O)cc1 (stereo not given)	none (no result: D1 antag)
O=C1C2=C(Nc3ccccc3SC2c2ccccc2C(F)(F)F)c2ccccc21 (stereo not given)	none
CC1CCN(CC(O)COC2CCC(C(C)(C)C)CC2)CC1 (stereo not given)	none
CN1CCN(Cc2c(O)ccc3cc(-c4ccccn4)c(=O)oc23)CC1	D1 agonist 43.8, D1 antag -31.5
Cc1c(NC(=S)NC(=O)c2ccc(-c3ccc(Cl)cc3)o2)cccc1C(=O)O	D1 antag -30.8
C=CCNC(=O)/C(=C/c1cn(-c2ccccc2)nc1-c1cccc([N+](=O)[O-])c1)NC(=O)c1ccccc1	none
Cc1cc(NC(=O)CS(=O)(=O)c2cn(Cc3ccc(F)cc3)c3ccccc23)no1	D1 antag -39.1
COC1=C/C(=C/c2c(N)n3nc(CC(=O)N4CCCC4)sc3nc2=O)C=CC1=O	none
COC(=O)Nc1ccc(SCC(=O)c2ccc(Cl)cc2)cc1	D1 antag -32
COc1cc(NC(=O)c2ccc(-c3nc(CSc4ccccc4)c(C)o3)cc2)cc(OC)c1	none
Cc1cc2nc3c(=O)[nH]c(=S)[nH]c3nc2cc1NC(=O)C(F)(F)F	D1 agonist 64
Cc1ccccc1Cn1c(=O)n(CCc2ccccc2)c(=O)c2c(C)c(C)sc21	none
CC(=O)c1ccc(NS(=O)(=O)c2ccc(Br)s2)cc1	none
CCN(CC)S(=O)(=O)c1ccc(S(=O)(=O)N2CCCC2)cc1	TRHR enhancer 38.4
CC(=O)Nc1ccc(S(=O)(=O)Nc2cccc3cccnc23)cc1	D1 antag -55
Cc1ccc2nc(-c3ccco3)c(Nc3ccc4c(c3)OCCO4)n2c1	none
Cn1c(CCN2CCCCC2)nc2cc(NS(=O)(=O)c3ccccc3)ccc21	none
O=C(CSc1nc2ccccc2o1)Nc1ccccc1	D1 antag -37
CCc1ccc(CNC(=O)c2cnc3sc(N4CCCCC4)nn3c2=O)cc1	none
Oc1[nH]c2ccccc2c1N=NC(=S)NCC1CCCO1 (stereo not given)	D1 antag -45
Cc1cc(=O)n2nc(N3CCC(C(=O)NCCCOC(C)C)CC3)sc2n1	none
Cc1ccc(S(=O)(=O)N(C)C)cc1NC(=O)COC(=O)CCC1CCCCC1	D1 antag -39.1
NC1=NC(=Nc2ccccc2)c2ccccc21	none
COc1cc(C(=O)Nc2c(C(=O)Nc3ccccc3F)oc3ccccc23)cc(OC)c1OC	none
COc1cc(/C=C2\C(=N)N3N=C(S(C)(=O)=O)SC3=NC2=O)ccc1OC(=O)c1cccs1	none
CCOP(=O)(OCC)c1nc(-c2ccc(Br)cc2)oc1N1CCCCC1	D1 antag -45.0
Cc1ccc(C)c(NC(=O)C2CCN(c3nn4c(=O)cc(C)nc4s3)CC2)c1	none
OCCOCCNc1ncnc2c1cnn2-c1ccccc1	D1 antag -45.0
COc1ccccc1N=Nc1[nH]c2ccc(C)cc2c1O	TRHR enhancer 34
CCOCc1c(C(=O)N2CCN(CCOc3ccc(Cl)cc3)CC2)oc2ccccc12	none
COC(=O)c1ccccc1NC(=O)c1nn(C)c2c1COc1ccccc1-2	none

Compound activity (PubChem BioAssay)
